Results published in the supplement of paper PMC11417369.
± gives the standard deviation of the averaged measurements. Whole data set: some 25,000 sequences, median “ln(normalized median fluorescence intensity)” near 8.9, cut for the highest 2% near 10. The sample holds the highest values, similar sequences and a random draw of the others, so the mix is not that of the screen.

Test system: PfAP2-LT AP2 domain (GST-tagged)
Assay: gcPBM binding intensity (ln(normalized median fluorescence intensity)); higher = stronger DNA binding
Outline: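 GST-tagged P. falciparum DNA-binding domains, expressed in E. coli (about 25 μg on average), were applied for 1 h to an Agilent 4 × 180k array of primer-extended double-stranded 36-bp intergenic genomic probes plus negative controls. The binding buffer was 1× PBS with 1% milk, 0.2 mg/ml BSA, 0.5% salmon testes DNA and 0.03% Triton X-100. Bound protein was detected with Alexa488 anti-GST antibody and scanned at 488 nm. Binding intensity is the highest Masliner-normalised natural-log median intensity across replicate spots of either probe orientation.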

Sequence	gcPBM binding intensity (ln)
CCTAAATAAATGGACACACACATATATATATATATA [CACACA_site1439]	9.85 ± 0.29
AAATTTTCACTTCAAAAACACACGTATTTTTTTCCT [CACACA_site3813]	8.8 ± 0.47
TACATAAATTAAAACACACACACACTAATAAAAAAA [CACACA_site8712]	9.85 ± 0.18
TTAAAAAATCACAACACACACACACGCAAAAAAAAA [CACACA_site6793]	10.1 ± 0.21
AAAAAAAAAAAACACACACACACACCGACAAAATAT [CACACA_site8411]	10.4 ± 0.25
ATATAATAGTATATATGTACATATATTTAAATACTA [XGTACX_site1135]	8.82 ± 0.4
CCTTTTTTATTTACAACACACGTAAAGGTTCAAATA [CACACA_site1741]	8.68 ± 0.42
AAAAAAATAAAACACACACACAAAAAAATAAAAATA [CACACA_site465]	9.56 ± 0.3
TCGTAAACATATTGAAAAATATAAAAAGGGGTAATA [CACACA_negctrl_site619]	8.71 ± 0.56
ACATATATATAATATATATTTTTCGTGTGGTGTCAC [CACACA_negctrl_site543]	8.84 ± 0.42
ATATTTGCCCAAGATAGTACATATATATATATATAT [XGTACX_site7756]	9.74 ± 0.2
ATAATTTGTGGACACACACACACACCGACATATATA [CACACA_site8718]	9.97 ± 0.33
AGTCTTTTACATTGCACACACATTTCTTTCCTTTTG [CACACA_site2988]	9.61 ± 0.36
ACACACAATACAAAAGTGCATATAATAATTAATCAT	9.34 ± 0.46
ATATATATATATATATGTACATATTTTATAACTGTA [XGTACX_site5395]	9.72 ± 0.35
CACCCATAAATATACACACGCACAACACAAAATAAA [CACACA_site2903]	9.63 ± 0.41
ATAATTAACAAATACACACACACACCCCCACAAAAA [CACACA_site518]	10.5 ± 0.26
TTATAAATAAAAAATACACACATATATATATATATA [CACACA_site207]	9.64 ± 0.2
ATACTAAAGAAACACACACACATATATATATAGAAT [CACACA_site100]	9.94 ± 0.28
AAAAAAAAAAAAAAAAAAAAAAAAAAATATATATAT [CACACA_negctrl_site271]	8.74 ± 0.28
TAATATTTTTTGTGTACACATATATATATATATATA [CACACA_site5504]	9.505 ± 0.064
ATTCTACACAGACATACACACATATATATATATATA [CACACA_site5826]	9.835 ± 0.078
TAAACACCCATATAAACACACATATAAACACCCATA [CACACA_site5382]	9.4 ± 0.21

Sequence	gcPBM binding intensity (ln)
CACAAAAAGAAACACACACACATATATATATATATA [CACACA_site999]	10 ± 0.37
TATATATTAAAATAATCACACACATCAATTAATGGT [CACACA_site8331]	9.09 ± 0.42
GGACACCTTCAAAACACACATACAAATAAATAGAAA [CACACA_site3305]	8.97 ± 0.54
TTTCTGATATTTTTATATTTTCTTATATATATATAT [GTGCAC_negctrl_site652]	8.77 ± 0.52
ATAAAGCACACCGACACACACATATTTATATTTATA [CACACA_site6620]	9.68 ± 0.43
ATATATATATATATATAATATATAATATATATATAT [CACACA_negctrl_site96]	9.01 ± 0.11
AATTAACAAAAACACACACACACACCGACAAAAAAA [CACACA_site4444]	10.1 ± 0.23
TATAATCATATACACGCATGTATAAAATTTAATACT [TGCATGCA_site700]	8.96 ± 0.35
AAACATAAGAAACACACACACATATATATATATATA [CACACA_site3642]	10.32 ± 0.064
GAAATGGGTAAACATACACACACACCGATATATATA [CACACA_site8610]	9.87 ± 0.23
AACACACACATATATATATATATATATATATATATA [GTGCAC_negctrl_site573]	10.5 ± 0.13
ACATATAAATATATTACACACACACTAAAAAAATAA [CACACA_site6209]	9.69 ± 0.27
AAAACATAACATTGTTGTACTACTAATAAAATAAGT [XGTACX_site6149]	8.8 ± 0.52
TATTAATATGGTAATACACACTAATATACTTTTGTT [CACACA_site6860]	8.89 ± 0.5
TATATCTATAATATTACACACATATATTTATATTTT [CACACA_site7595]	8.95 ± 0.33
CATTAAACCGTGGGAGCACACACACCCACCCACCCA [CACACA_site8000]	9.57 ± 0.2
AAAATAAGCGTGAAACGTACATATTACATTATTATA [XGTACX_site8914]	8.78 ± 0.56
ATATGCTATTTACTAGTGCAAAATATTTAAAATATG [GTGCAC_site9517]	8.61 ± 0.36
AACATACACATATACACACACACATATATACCTATA [CACACA_site6643]	10 ± 0.31
GACAAAAAATTAAAATAAAATAATAATATAATAAAA [GTGCAC_negctrl_site234]	8.55 ± 0.67
TTTTTTAAAATATGGACACACATATATATATCTGTA [CACACA_site5535]	8.88 ± 0.38
AAAAAATCAAAACACACACACACACCCAAAAAAAAA [CACACA_site1444]	10.2 ± 0.37
TATTGTAAGAAAGGCACACAGATAAAATTATTATAT [CACACA_site2921]	8.83 ± 0.51

Sequence	gcPBM binding intensity (ln)
TACATATGAAAATACACACATACATACATATATATA [CACACA_site1673]	9.21 ± 0.34
AATATATAGAAACACACACACAAAAAAAAAAAAAAA [CACACA_site1326]	9.27 ± 0.47
TTCATTTTTTAAGCATCACACACGAAAGAACAAAGT [CACACA_site1122]	8.98 ± 0.33
TTACACTAAATATGTTCACACATTTTTTCCATCATA [CACACA_site4647]	8.79 ± 0.45
TATTTTTTAAAAATGGGTACACATAAATAAATAAAT [XGTACX_site7643]	8.58 ± 0.45
AAGATATGTACTAATACACACACATATATATATATA [CACACA_site8249]	9.86 ± 0.14
TACAAAATGGGGAACACACACATATATATATATATA [CACACA_site3844]	10.2 ± 0.05
GATACCTATAGACACACACACATACCTATATACATA [CACACA_site7586]	9.66 ± 0.47
ATAAATACTAGGCACACACACATATAGATTTATATA [CACACA_site7064]	9.77 ± 0.47
CAAACAAATTGTGAAACACACATATATATATATATA [CACACA_site2001]	9.81 ± 0.057
TATACGCATATATAAACACACAAAAAAAAAAAAAAA [CACACA_site2026]	8.86 ± 0.48
AAAAAAATTAAACATGAAGAATAAGGAACAAAAAAA [CACACA_negctrl_site1607]	8.78 ± 0.55
GGCAAATTTATTATACCCACATACATACATACATAC [XGTACX_negctrl_site186]	9.01 ± 0.32
AAAAGATAATTATGCACACACACACCCAGACACAAC [CACACA_site5428]	10.34 ± 0.021
AAAGGTATATATGTGTGTACATATATATATATATAT [XGTACX_site5629]	9.955 ± 0.0071
TTCTTTTTTCTTTATGGTACGTGTAATATATATCAA [XGTACX_site7960]	8.82 ± 0.45
AAGGTATTTATAACTACACACTTATTTATAACCTAA [CACACA_site6194]	8.7 ± 0.43
CCCACAGACGGACACACACACATATATATATATATA [CACACA_site4351]	10.4 ± 0.22
AATTTATAAATAATTAATTTGATAAATTATAAAGGG [GTGCAC_negctrl_site544]	8.45 ± 0.45
AAAATTTATAGTATGGTGCATAAAAATATATATATA	8.82 ± 0.46
TATAAATAAAGACACACACACATATAAATAAATATA [CACACA_site7155]	9.68 ± 0.26
ATCAACAAAACATACACACACATATATATATATATA [CACACA_site2989]	10.32 ± 0.057
TATACCTTTTTATTCACACATATATGTCATATGTCA [CACACA_site5423]	9.28 ± 0.5

Sequence	gcPBM binding intensity (ln)
AAAGATAAAAAAAGTACACACACACCGATATATATA [CACACA_site9006]	10 ± 0.14
GCTAAAAGTATATGCACACACATATAGATGCACATA [CACACA_site6868]	9.34 ± 0.33
AGTTTGTCAATCAACACACACCTATTTATTATAGAT [CACACA_site7777]	9.1 ± 0.37
AAAAAAGATAATTATGCACACACACCCACCCACCCA [CACACA_site8825]	10.085 ± 0.0071
TTTTTAAAAAAGATAAGCGAAAGAATTAATTTTTAA [GTGCAC_negctrl_site197]	8.13 ± 0.52
AATGAAAAGGAACATACACACCCCATATAAATATAT [CACACA_site7588]	9.62 ± 0.13
TACTTATTGTGATACTTATATTATTTTATGATTAAA [XGTACX_negctrl_site353]	8.5 ± 0.42
AGAAAAAAAAAAAAAAAACACACGGTACATTCAAAG [CACACA_site2]	8.84 ± 0.43
CGCACACGCAGACACACACACACATATAAATAAATA [CACACA_site7101]	9.74 ± 0.37
TTAAACTTGAAACACACACACACACCCATATAAAAA [CACACA_site758]	10.1 ± 0.064
TTCATTTATATAATCACACATTTTATCATCTATGTT [CACACA_site4327]	8.98 ± 0.47
AGCAGACACCAACACACACACATATATATATATATA [CACACA_site337]	10.4 ± 0.13
AATACACCCAGACACACACACAAAAAAAAAAAAAAA [CACACA_site513]	9.53 ± 0.61
AAACTTGACGAACACACACACACATATATAAAAAAA [CACACA_site6494]	10.1 ± 0.4
TTTTTTTTTTAAATGTGTCCTCATTATAATATATGT [XGTACX_site5331]	8.65 ± 0.47
ATATATTACAATATATGTACTTAATTTGCTTAAATA [XGTACX_site7912]	8.6 ± 0.52
TATTAAACGAAACACACACACACACCCATATATAAA [CACACA_site759]	10.23 ± 0.099
CAAAAGGATAGGCACACACACACACCCATATATATA [CACACA_site2199]	10.2 ± 0.23
TACAAATATATATGCACACACATATCTGTATATGTG [CACACA_site5663]	9.58 ± 0.26
CACAAATATACAAATACACACAAATATACAAATACA [CACACA_site2385]	9.42 ± 0.44
